Assay [1] in a line: Human pregnane X receptor (PXR) small molecule agonists, qHTS cell viability counter screen (AID 1346977). Note: nearly all actives have a fitted effect of over 50% in size. Note: potency is the fitted concentration of half-maximal effect. In outline:
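Tox21 qHTS format; PXR-Luc HepG2, 2,000/well, charcoal-stripped FBS 5%. Cpd exposure 24hr. Read: CellTiter-Fluor fluorescence, multiplexed with luciferase.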
(In general: In qHTS, concentration-response curves come from the screen itself.)

The nature of assay [2]: Caspase-3/7 induction in CHO-K1 cells by small molecules, qHTS assay (AID 1346980). Note: nearly all actives have a fitted effect of over 15% in size. In outline: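 Wild-type cells were seeded at 1,500 per well and settled 5 hr at 37 C, 5% CO2, then exposed to DMSO-dissolved compounds for 17 hr. Caspase-Glo 3/7 reagent was added, and luminescence was read after 30min at room temperature.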
Assay [3] is described as follows: Caspase-3/7 induction in HepG2 cells by small molecules, qHTS cell viability counter screen (AID 1346981). Note: nearly all actives have a fitted effect of over 30% in size. Note: potency is the fitted concentration of half-maximal effect. The essentials:
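Wild-type HepG2 cells (2,000/well) were allowed to settle for 5 hr at 37 C, 5% CO2, then dosed with compounds in DMSO by pin transfer. After 16 hr at 37 C, CellTiter-Fluor was added and fluorescence read 1 hr later.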

Assay [4] addresses Nuclear receptor subfamily 1 group I member 2 (Homo sapiens) (UniProt O75469). Description: Human pregnane X receptor (PXR) small molecule agonists, qHTS assay (AID 1346982). Note: nearly all actives have a fitted effect of over 35% in size. Note: potency is the fitted concentration of half-maximal effect. In outline: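 PXR-Luc HepG2 cells (CYP3A4 promoter-driven luciferase) were seeded in medium with 5% charcoal-stripped FBS, left 5 hr at 37 C, then exposed to compounds in DMSO for 24 hr. Luminescence was read after ONE-Glo addition.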

The target in assay [5] is Nuclear receptor subfamily 1 group I member 2 (Rattus norvegicus) (UniProt Q9R1A7). The assay can be described thus: Rat pregnane X receptor (rPXR) activation by small molecules, qHTS assay (AID 1346983). Note: nearly all actives have a fitted effect of over 20% in size. The following applies: rPXR luciferase reporter cells, One-Glo luminescence, 24 h; max activation: stronger effect = higher value. The essentials: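 Cell-based rPXR luciferase reporter assay, 2,000 cells per well, rested 5hr at 37 C before compound addition in DMSO, then 24 hr at 37 C. One-Glo reagent was added and luminescence read after 30 min at room temperature.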
Sequence of Nuclear receptor subfamily 1 group I member 2 (Rattus norvegicus) (Q9R1A7 whole entry, looked up): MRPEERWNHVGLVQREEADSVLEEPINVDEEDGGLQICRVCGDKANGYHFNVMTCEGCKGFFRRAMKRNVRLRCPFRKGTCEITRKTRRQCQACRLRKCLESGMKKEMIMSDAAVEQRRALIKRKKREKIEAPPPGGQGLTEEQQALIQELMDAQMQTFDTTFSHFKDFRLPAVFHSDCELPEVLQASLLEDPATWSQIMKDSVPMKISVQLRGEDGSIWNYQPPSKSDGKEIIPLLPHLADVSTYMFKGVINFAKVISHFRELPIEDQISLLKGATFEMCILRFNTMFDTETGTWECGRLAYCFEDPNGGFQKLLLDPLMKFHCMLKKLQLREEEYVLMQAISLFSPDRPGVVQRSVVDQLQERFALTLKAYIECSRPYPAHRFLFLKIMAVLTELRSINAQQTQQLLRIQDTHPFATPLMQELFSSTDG

Assay [6] addresses Nuclear receptor subfamily 1 group I member 2 (Homo sapiens) (UniProt O75469). The assay can be described thus: CYP3A4 induction through human pregnane X receptor (PXR) by small molecules, qHTS assay (AID 1346984). Note: nearly all actives have a fitted effect of over 40% in size. Note: potency is the fitted concentration of half-maximal effect. In outline: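 DPX-2 cells (HepG2 co-transfected with PXR and CYP3A4 promoter-luciferase) treated with compounds 24 h at 37C; luciferin-IPA CYP3A4 substrate 3uM final added for 3 h, then One-Glo; luminescence read. qHTS format.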

For assay [7] the target is unchanged. Description: Human pregnane X receptor (PXR) activation by small molecules, qHTS assay (AID 1346985). Note: nearly all actives have a fitted effect of over 40% in size. Note: potency is the fitted concentration of half-maximal effect. In outline:
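DPX-2 cells (HepG2 co-transfected with a PXR response element and a CYP3A4-promoter luciferase construct) were seeded at 2,000 per well, rested 5 hr at 37C, then exposed to DMSO-dissolved compounds for 24 hr. Activation was read as luciferase luminescence.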

The target of assay [8] is Cytochrome P450 2D6 (Homo sapiens) (UniProt P10635). Description: Cytochrome P450 Family 2 Subfamily D Member 6 (CYP2D6) small molecule antagonists: luciferase reporter qHTS assay (AID 1671196). Note: nearly all actives have a fitted effect of over 50% in size. Note: potency is the fitted concentration of half-maximal effect. The essentials:
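CYP2D6 enzyme–substrate mix was held with compound for 10 min at room temperature, then NADPH regeneration solution was added and the reaction ran 1 h at room temperature. Luciferin product was detected by luminescence after 20 min with detection reagent.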
For orientation: In a reporter assay the amount or activity of a reporter protein is the signal.

The nature of assay [9]: Caspase-3/7 induction in CHO-K1 cells by small molecules, qHTS cell viability counter screen (AID 1346979). Note: nearly all actives have a fitted effect of over 35% in size. The essentials: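 CellTiter-Fluor viability check, qHTS format: wild-type CHO-K1, 16hr compound treatment, 1hr reagent incubation, fluorescence read.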

Structures are written as SMILES. “And” between values parts separate entries of the source, which are not always exact repeats. Equal values may be shown once. Records with an inconclusive call do not appear. A structure can be active in one record and inactive in another. The source made the active and inactive calls. Calls come from the whole dose curve; as a rule, active = well fitted curve in the direction sought with a large enough effect in the repeat runs; inconclusive = weak or mixed curves; inactive = no such curve, though single readings can be large; an effect the other way counts as inactive or inconclusive.
% is set by controls: 0 for no effect and ±100 for the full control effect.

Sequence of Cytochrome P450 2D6 (Homo sapiens) (P10635 whole entry, looked up): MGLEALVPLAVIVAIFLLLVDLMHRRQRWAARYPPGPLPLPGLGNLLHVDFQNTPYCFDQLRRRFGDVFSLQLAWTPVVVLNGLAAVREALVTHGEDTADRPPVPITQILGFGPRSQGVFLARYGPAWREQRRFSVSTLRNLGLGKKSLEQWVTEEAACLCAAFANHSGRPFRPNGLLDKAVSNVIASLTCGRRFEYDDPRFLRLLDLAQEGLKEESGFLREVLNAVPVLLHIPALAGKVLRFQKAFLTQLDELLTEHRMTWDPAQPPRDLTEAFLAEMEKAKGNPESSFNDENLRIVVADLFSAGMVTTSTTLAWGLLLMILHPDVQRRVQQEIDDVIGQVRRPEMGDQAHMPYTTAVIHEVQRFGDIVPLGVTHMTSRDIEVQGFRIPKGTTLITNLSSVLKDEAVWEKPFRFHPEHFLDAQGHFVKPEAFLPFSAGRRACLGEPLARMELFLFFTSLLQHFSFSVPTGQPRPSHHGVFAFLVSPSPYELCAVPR
Sequence of Nuclear receptor subfamily 1 group I member 2 (Homo sapiens) (O75469 whole entry, looked up): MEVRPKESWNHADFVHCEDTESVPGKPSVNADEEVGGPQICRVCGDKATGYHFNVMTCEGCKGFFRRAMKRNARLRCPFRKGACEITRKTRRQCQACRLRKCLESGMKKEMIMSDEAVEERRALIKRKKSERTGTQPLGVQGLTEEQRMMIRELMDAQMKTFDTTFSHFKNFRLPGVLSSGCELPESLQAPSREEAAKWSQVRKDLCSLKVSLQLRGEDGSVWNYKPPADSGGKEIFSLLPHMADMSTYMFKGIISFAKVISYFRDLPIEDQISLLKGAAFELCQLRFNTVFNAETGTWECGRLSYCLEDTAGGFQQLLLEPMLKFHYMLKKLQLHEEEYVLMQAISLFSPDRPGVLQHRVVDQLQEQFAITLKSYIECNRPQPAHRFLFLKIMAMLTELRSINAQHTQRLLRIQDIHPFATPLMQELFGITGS

Turning to `CN(Cc1cnc2nc(N)nc(N)c2n1)c1ccc(C(=O)N[C@@H](CCC(=O)O)C(=O)O)cc1`, the Potency result in assay [1], in [2], in assay [3], in assay [4], in [6] and in assay [7] was “inactive” each time. In assay [8], the Potency entry was “inactive”. Further, the max activation in assay [5] was -6.01% (inactive).
As for `CN(C)CCCN1c2ccccc2Sc2ccc(Cl)cc21`, the Potency in assay [1] is 27.3 µM (active) and 26.6 µM (active); in assay [3], 61.1 µM (active) and 29.8 µM (active).
Regarding `CC(=O)OC(C)C`, the Potency result in assay [1], in assay [9], in assay [2], in assay [3], in assay [4] and in [8] was “inactive” throughout.
With `C[C@]12CC[C@@H]3c4ccc(O)cc4CC[C@H]3[C@@H]1CC[C@@H]2O`, the Potency entry in [1], in [2] and in assay [3] was “inactive” in each case. For the same compound, the max activation in assay [5] is -1.66% (inactive). Moreover, in [8], the Potency was 8.92 µM (active) and inactive.
Consider `O=C(O)COCCN1CCN(C(c2ccccc2)c2ccc(Cl)cc2)CC1` (stereo not drawn), for which the Potency entry in [1], in [9], in assay [2], in assay [3], in [4] and in assay [7] was “inactive” throughout. In addition, the max activation in assay [5] is 1.59% (inactive).
On to `Nc1ccc2c(c1)C(=O)c1ccccc1C2=O`, for which the Potency entry in assay [2] was “inactive”. The Potency is 30.1 µM (active) in [3]; 190 nM (active) and 486 nM (active) in assay [4].
Turning to `COc1cc([C@H]2Oc3cc([C@H]4Oc5cc(O)cc(O)c5C(=O)[C@@H]4O)ccc3O[C@@H]2CO)ccc1O`, the Potency result in assay [1], in assay [2], in assay [6] and in assay [7] was “inactive” throughout. The Potency was 60.9 µM (active) and inactive in assay [3]; 60.9 µM (active) and inactive in assay [4]. In [5], the max activation was -6.88% (inactive).
In the case of `O=C(O)CCCCCCCCCCCC(=O)O`, the Potency entry in assay [1], in assay [2], in [3] and in assay [4] was “inactive” throughout. Besides, the Potency in [8] is 17.6 µM (active).
As to `CC(C)[C@@H]1CC[C@@H](C)CC1=O`, the Potency entry in [1], in assay [9], in assay [2], in [3], in assay [4] and in assay [6] was “inactive” throughout. In addition, the Potency entry in assay [7] and in assay [8] was “inactive” in each case. For the same compound, the max activation in assay [5] is -3.74% (inactive).
In the case of `C=CC(C)(O)CCC=C(C)C` (stereo not drawn), the Potency result in assay [1], in assay [9], in assay [2], in assay [3], in assay [4] and in assay [8] was “inactive” in each case.
Consider `CCCOCCO`, for which the Potency result in [1], in [9], in [2], in [3], in assay [4] and in assay [8] was “inactive” throughout.
Regarding `ClC/C=C/CCl`, the Potency entry in [2], in assay [3] and in assay [4] was “inactive” in each case. In addition, the Potency in assay [8] was 62.8 µM (active) and inactive.
With `C=C1C[C@H]2[C@@H]3C=C(C)C4=CC(=O)CC[C@]4(C)[C@H]3CC[C@]2(C)[C@@]1(OC(C)=O)C(C)=O`, the Potency result in assay [1], in assay [2], in assay [3], in assay [6], in assay [7] and in assay [8] was “inactive” each time. Moreover, the Potency in [4] was 31.3 µM (active).
Turning to `OC[C@H]1O[C@@H]2O[C@H]3[C@H](O)[C@@H](O)[C@@H](O[C@H]4[C@H](O)[C@@H](O)[C@@H](O[C@H]5[C@H](O)[C@@H](O)[C@@H](O[C@H]6[C@H](O)[C@@H](O)[C@@H](O[C@H]7[C@H](O)[C@@H](O)[C@@H](O[C@H]1[C@H](O)[C@H]2O)O[C@@H]7CO)O[C@@H]6CO)O[C@@H]5CO)O[C@@H]4CO)O[C@@H]3CO`, the Potency entry in assay [1], in [2], in assay [3], in [4], in assay [6] and in [7] was “inactive” in each case. Also, in [8], the Potency result is “inactive”. The max activation in [5] is -2.41% (inactive).
For `O=C(O)c1cc(=O)[nH]c(=O)[nH]1`, the Potency result in assay [1], in [9], in assay [2], in [3], in [4] and in assay [6] was “inactive” throughout. Further, the Potency result in assay [7] was “inactive”. Moreover, the max activation in [5] was -3.14% (inactive). The Potency in [8] is 6.34 µM (active).
For `OC[C@@H](O)[C@@H](O[C@@H]1O[C@H](CO)[C@H](O)[C@H](O)[C@H]1O)[C@H](O)[C@@H](O)CO`, the Potency entry in assay [1], in [2], in assay [3], in [4], in assay [6] and in [7] was “inactive” throughout. Moreover, in assay [8], the Potency result was “inactive”. In assay [5], the max activation is -8.22% (inactive).
On to `C1CN(SSN2CCOCC2)CCO1`, for which the Potency entry in assay [1] and in assay [3] was “inactive” in each case. For the same compound, the Potency was 61.1 µM (active) in assay [4]; 78.9 µM (active) and 31.7 µM (active) in assay [8].
With `C=CCNCC=C`, the Potency entry in [1], in [2], in assay [3], in [4] and in [8] was “inactive” each time.
Take `CC[C@]12CCCN3CCc4c(n(c5ccccc45)[C@@](O)(C(=O)OC)C1)[C@@H]32`: the Potency result in [1], in [2] and in [3] was “inactive” in each case. Moreover, the Potency was 30.6 µM (active) and 9.44 µM (active) in [4]; 12.6 µM (active) in assay [6]; 14.1 µM (active) in assay [7]; 10 µM (active) and 8.71 µM (active) in assay [8]. Besides, in [5], the max activation is 1.48% (inactive).
With `Clc1ccc(Sc2cc(Cl)c(Cl)cc2Cl)cc1`, the Potency entry in assay [1], in [2], in assay [3] and in assay [8] was “inactive” in each case. Besides, the Potency in assay [4] was 59.5 µM (active) and inactive.
With `IC(I)I`, the Potency entry in [1], in [2], in assay [3], in assay [4] and in assay [7] was “inactive” in each case. The max activation in assay [5] was -1.04% (inactive).
